# Assay results from PubChem BioAssay (NCATS).
# Inconclusive results are not listed. Where a call stands in place of a potency, no number is given. Calls of active or inactive are those of the source. Calls follow the shape of the dose curve; as a rule, active = well fitted curve in the direction sought with a large enough effect; inconclusive = small, poorly fitted or top-dose-only effect, or another doubt; inactive = no such curve, though single readings can be large; an effect the other way counts as inactive or inconclusive.
# Test system: not listed separately
# Assay: Cell Viability - LYMP2-001 (AID 921);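 also: cells exposed to compound for 24 h at 37 °C; nearly all actives have a fitted effect of over 70% in size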
# Conditions: LYMP2-001 lymphoblastoid cell viability; series mostly up to 92.2 µM
# Procedure, shortened: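 qHTS, 1536-well; lymphoblastoid cells, 24 hr compound, 37 C; ATP by CellTiter-Glo, 30 min RT; luminescence; Hill-fit AC50.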
row,SMILES,Potency
1,O=C(O)C(Cl)Cl,inactive
2,CCCCOC(=O)c1ccccc1C(=O)OCc1ccccc1,inactive
3,Nc1ccc(Cl)cc1,inactive

# Test system: not listed separately
# Assay: Confirmation and Secondary Assay for Modulators of Hemoglobin Beta Chain Splicing at IVS2 705 locus (AID 930);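 also: HeLa cells stably expressing the EGFP-705 splicing reporter; GFP fluorescence per well restored by corrected splicing of the IVS2-705 intron in EGFP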
# Conditions: HeLa EGFP-705 splicing reporter, GFP fluorescence, 48 h; series mostly up to 46.1 µM
# Procedure, shortened: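 Per-well GFP, captured at 1 x 8 µm resolution with 488 nm excitation, served as the read-out for HeLa EGFP-705 cells incubated 2 days with test compound versus DMSO.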
row,SMILES,outcome
1,C#CC1(O)CCC2C3CCC4=CC(=O)CCC4(C)C3CCC21C (stereo unspecified),inactive
2,O=C(O)CCCOc1ccc(Cl)cc1Cl,inactive
3,CCCCCCCCCCCCCCCC[N+](C)(C)C,inactive
4,CC(Cc1ccc(O)cc1)NCC(O)c1cc(O)cc(O)c1 (stereo unspecified),inactive
5,CCC(=O)OC1CCC2C3CCC4=CC(=O)CC[C@@]4(C)C3CC[C@]12C (stereo partly specified),inactive

# Target: Muscarinic acetylcholine receptor M1 (Rattus norvegicus) (UniProt P08482)
# Assay: qHTS Assay for Antagonists of Acetylcholine Muscarinic M1 Receptor: Kinetic Measurement of Intracellular Calcium Response (AID 943); also: nearly all actives have a fitted effect of over 75% in size; also: potency is read from the fitted curve at half-maximal effect
# Conditions: M1-expressing cells, kinetic intracellular calcium fluorescence; series mostly up to 35.3 µM
# Procedure, shortened: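 CHO cells stably expressing rat M1 were loaded with no-wash Fluo-4 dye for 1 h at 37C, pre-incubated 10 min with compound, then challenged with EC80 carbachol (100 nM final); kinetic calcium read 4 min, peak/basal ratio.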
# Chain of Muscarinic acetylcholine receptor M1 (Rattus norvegicus) (P08482 whole entry, looked up): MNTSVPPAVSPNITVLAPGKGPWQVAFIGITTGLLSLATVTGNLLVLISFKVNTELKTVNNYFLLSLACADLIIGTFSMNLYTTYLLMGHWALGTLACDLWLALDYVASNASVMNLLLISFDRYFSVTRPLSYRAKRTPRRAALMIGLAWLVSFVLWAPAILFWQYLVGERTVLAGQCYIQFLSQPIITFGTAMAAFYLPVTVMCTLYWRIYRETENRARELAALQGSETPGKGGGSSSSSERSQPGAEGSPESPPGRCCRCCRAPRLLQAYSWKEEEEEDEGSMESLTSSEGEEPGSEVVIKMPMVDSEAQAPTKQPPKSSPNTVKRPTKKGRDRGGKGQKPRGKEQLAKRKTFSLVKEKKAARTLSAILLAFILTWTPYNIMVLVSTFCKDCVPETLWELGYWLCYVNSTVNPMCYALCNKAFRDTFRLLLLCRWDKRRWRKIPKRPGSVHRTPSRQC
row,SMILES,Potency
1,c1ccc(CCCN2CCN(CCOC(c3ccccc3)c3ccccc3)CC2)cc1,891 nM (active)
2,C#CCOC(=O)C1=CCCN(C)C1,inactive
3,CNCCc1ccc(O)c(O)c1,inactive
